ST2 IL33 inh = inhibitors of human ST2 (IL1RL1) binding to IL-33, primary screen, biochemical, AlphaLISA; Interleukin-1 receptor-like 1 (Homo sapiens), Q01638; AlphaLISA ST2-Fc/biotin-IL-33 interaction, 1 h; inhibition, % for hits at 17 µM; actives 2.3% (n = 78,000); AID 1259354, 2018; in the data active = inhibition above about 30%
Target sequence (Q01638 whole entry, looked up): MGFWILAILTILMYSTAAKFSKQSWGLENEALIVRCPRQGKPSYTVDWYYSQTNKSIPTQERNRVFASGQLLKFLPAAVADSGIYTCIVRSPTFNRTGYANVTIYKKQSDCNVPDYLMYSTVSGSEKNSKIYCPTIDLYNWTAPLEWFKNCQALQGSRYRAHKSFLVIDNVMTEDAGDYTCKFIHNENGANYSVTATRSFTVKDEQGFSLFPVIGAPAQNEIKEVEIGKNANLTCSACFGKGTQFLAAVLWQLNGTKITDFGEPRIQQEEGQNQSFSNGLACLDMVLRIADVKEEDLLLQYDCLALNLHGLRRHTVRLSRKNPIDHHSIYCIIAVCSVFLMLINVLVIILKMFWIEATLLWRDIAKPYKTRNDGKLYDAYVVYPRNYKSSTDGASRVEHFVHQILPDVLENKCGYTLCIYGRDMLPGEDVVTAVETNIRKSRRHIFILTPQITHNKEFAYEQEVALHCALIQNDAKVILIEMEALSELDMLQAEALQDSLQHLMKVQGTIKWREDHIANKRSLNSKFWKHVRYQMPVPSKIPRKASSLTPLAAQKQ
Hits are given with their value; n = inactive; ! = not active in a repeat. The full list was thinned out, with hits kept by preference.

SMILES	ST2 IL33 inh
O=C(NCc1nnc2n1CCCCC2)c1cn(Cc2ccc(F)cc2)nn1	n
O=c1c2sccc2n(Cc2ccccc2F)c(=O)n1-c1ccc(F)cc1	n
Cc1nc(C)c(-c2cccc3[nH]ccc23)s1	n
O=C(Nc1ccc(Br)cn1)c1ccc(F)cc1	n
COc1ccc(C2(C(=O)N3CCCC(O)(CO)C3)CC2)cc1 (stereo not drawn)	n
CNC(=O)C(C)N(C)Cc1nnc(CC2CCNCC2)n1-c1ccccc1 (stereo not drawn)	30%
CN1C(=O)c2ccccc2Sc2ccc(C(=O)N3CCCC3)cc21	n
COCCNC(=O)C1CCCN(C2CCN(Cc3nnc(C)s3)CC2)C1 (stereo not drawn)	n
COc1ccc(-n2nc(C)nc2-c2cccc(N)c2)cc1	n
Cc1ccc(CNC2CC(=O)N(Cc3ccccc3C(F)(F)F)C2)o1 (stereo not drawn)	n
Cc1cc(-c2nc(-c3nonc3N)no2)ccc1[N+](=O)[O-]	n
COc1ccccc1Nc1nc(-c2ccc(F)cc2)cs1	n
Cc1c(N=Cc2cc([N+](=O)[O-])ccc2N2CCCC2)c(=O)n(-c2ccccc2)n1C	36%
Cc1c(N=Cc2cc([N+](=O)[O-])c(Cl)cc2Cl)c(=O)n(-c2ccccc2)n1C	n
Nc1ccc2c(c1)OC1(CCCCC1)O2	37%
CCOc1ccc(-c2nc3s/c(=C\c4cccc(OC)c4OC)c(=O)n3n2)cc1	n
O=C(c1ccccc1)c1ccc(N2CCN(C(=O)c3cccc(F)c3)CC2)c(F)c1	n
CC(=O)Nc1ccc(S(=O)(=O)N2CCC(n3c(Cc4ccccc4)nc4cccnc43)CC2)cc1	n
Cn1ccnc1SCCNS(=O)(=O)NCc1ccccc1	31%
COc1ccc(C(=O)Nc2ccc(S(N)(=O)=O)cc2)cc1OC	n
CC(C)c1nc(CNC(=O)c2cn(Cc3ccccc3F)nn2)cs1	n
Cc1ccccc1NCCNc1ccccc1C	34%
Cc1c(N=Cc2ccc([N+](=O)[O-])o2)c(=O)n(-c2ccccc2)n1C	n
COc1ccc(NC(=O)C(Cl)(Cl)Cl)c([N+](=O)[O-])c1	34%
Cc1cccn2c(=O)c(C=NCCO)c(NCc3ccccc3)nc12	n
SMILES	ST2 IL33 inh
Cc1ccc(C23C[C@@H]4C[C@@H](CC(Cl)(C4)C2)C3)cc1N	n
CC(Oc1ccccc1)C(=O)Nc1ccccc1I (stereo not drawn)	n
C=CCOc1ccc(/C=C2\C(=O)N(c3ccc(Cl)c(C(=O)O)c3)N=C2C)cc1OC	n
COc1ccccc1NS(=O)(=O)c1ccc(C(C)(C)C)cc1	n
Cc1ccc(-c2nc3ccccc3[nH]2)cc1NC(=O)c1cccs1	n
NC(=O)c1c(N=c2oc3cc(O)ccc3cc2C(N)=O)sc2c1CCCC2	n
CCOc1ccc(-n2c3nc(=O)n(C)c(=O)c-3cc3ccccc32)cc1	n
COc1cc(/C=C2/SC(=O)NC2=O)c([N+](=O)[O-])cc1OC	n
O=S(=O)(Cc1ccccc1)N1CCN(c2cc(-c3ccc(F)cc3)ncn2)CC1	n
O=S(=O)(N1CCCC1)N1CCN(c2cc(C3CCNCC3)ncn2)CC1	n
CCCn1cnc2c1CN(C(C)=O)[C@H](C(=O)OC)C2	n
COc1cccc(C(=O)N2CCC(CCC(=O)N3CCC(Cc4ccccc4)CC3)CC2)c1	n
O=C(Nc1cccc(Cl)c1)c1cc(C2CC2)on1	n
COc1ccc(C2C(C(=O)Nc3cc(C)ccc3OC)CC(=O)N2c2ccc(OC)cc2)cc1 (stereo not drawn)	n
COc1ccc(C2CC(=O)C3=C(C2)Nc2ccccc2NC3c2ccc(C)o2)cc1 (stereo not drawn)	n
O=S(=O)(c1ccc(-c2csc(=Nc3ccccc3)n2CCCO)cc1)N1CCOCC1	39%
Cc1ccccc1Cc1c(C)nc2nc(SCC(=O)N3CCCC3)nn2c1C	n
O=C(Nc1ccc(Cl)cc1)c1cnccn1	n
Cc1ccccc1C(=O)Nc1cc2cccc([N+](=O)[O-])c2oc1=O	n
CN(C)c1ccc(/C=C/c2nc3ccc(I)cc3c(=O)n2C)cc1	42%
O=c1[nH]c(/C=C\c2ccccc2Cl)c([N+](=O)[O-])c(=O)[nH]1	n
Nc1ccc(-c2nnc(-c3ccc(N)cc3)o2)cc1	37%
O=C(Nc1ccc(-c2nc3ccccc3o2)cc1)c1ccco1	n
CCn1c(=O)ccc2cc(OC)ccc21	31.0%
COc1ccccc1/C=C/C1=NC(=C\c2c(F)cccc2Cl)/C(=O)O1	n
SMILES	ST2 IL33 inh
O=c1c2cnn(-c3ccc(Cl)cc3)c2ncn1Cc1ccc(F)cc1	n
COc1ccc(C(=O)NC[C@H]2O[C@@H](CO)[C@@H](O)[C@H]2N2CCN(c3ccccn3)CC2)cc1	n
Cc1ccc(N2C(=O)C3CC=CC(C)C3C2=O)cc1F (stereo not drawn)	n
CC1(C)CC(=O)C2=C(C1)NC1=C(C(=O)CC(C)(C)C1)C2c1ccccc1	n
Cc1csc(=Nc2ccccc2)n1CC(=O)c1ccccc1	36%
COC(=O)C1C(=O)C2=C(CC1C)NC(C)=C(C(=O)OC(C)C)C2c1ccc(F)cc1 (stereo not drawn)	n
COc1ccccc1-c1nnc(NC(=O)c2ccc(S(=O)(=O)N(C)c3ccccc3)cc2)o1	n
O=C(O)[C@@H]1[C@H](C(=O)Nc2cccc3cccnc23)[C@@H]2C=C[C@H]1C2	n
CN(C)C(=NS(=O)(=O)c1ccc(Br)cc1)c1ccccc1	n
COc1ccc(C(=O)Nc2ccc(C)c(Cl)c2)cc1	n
Cc1c(N=Cc2cc([N+](=O)[O-])ccc2N2CCCCCC2)c(=O)n(-c2ccccc2)n1C	42%
COc1cc(OC)cc(C(=O)OCc2nc3ccccc3s2)c1	n
N#C/C(=C/c1ccc(Br)cc1)c1nc(-c2cccs2)cs1	40.0%
O=C(Cc1ccc(Br)cc1)Nc1ccccc1F	n
COc1ccc(C2SCCN2S(=O)(=O)c2cccc(C)c2)cc1[N+](=O)[O-] (stereo not drawn)	31%
N#CC1(C#N)C(c2ccco2)NC23CCCCC2C1(C#N)C(=O)N3 (stereo not drawn)	n
CCOc1ccc(NC2=CC(=NS(=O)(=O)c3ccc(OCC)cc3)c3ccccc3C2=O)cc1	93.0%
CCn1cc(C(=O)NCCC(C)C)c(=O)c2cc(S(=O)(=O)N3CCC(C)CC3)ccc21	n
Oc1cc2ccccc2cc1-c1nnc2n1N=C(c1ccccc1)CS2	n
CC1(C2CCCCC2)Cc2ccccc2-c2nc3[nH]ncn3c(=O)c21 (stereo not drawn)	n
COc1cccc(-c2cn3c4c(=O)n(C)c(=O)n(C)c4nc3n2-c2cccc(C)c2)c1	n
Cc1nnsc1CN(C)C(=O)c1cccc2c1OCC2	n
N#C/C(=C\c1ccc(-c2ccccc2)o1)C(=O)Nc1cccc2ncccc12	40%
Cc1ccccc1S(=O)(=O)Nc1ccc2oc3c(c2c1)CC(C)CC3 (stereo not drawn)	n
N#C/C(=C\c1cccs1)c1nc(-c2cccs2)cs1	64%
SMILES	ST2 IL33 inh
O=C1CCCC2=C1C(c1cccnc1)c1c(nc(SCc3ccccc3)[nH]c1=O)N2 (stereo not drawn)	n
Cc1ccc(N=Cc2cc(Br)cc(Cl)c2O)c(O)c1	n
Cc1cc(NS(=O)(=O)c2ccc(F)cc2)no1	n
Cc1ccc(CNC(=O)CCc2nc(-c3ccc(C)cc3)no2)cc1	n
COc1cccc(CN2CCCC(CCC(=O)Nc3ccc(C(F)(F)F)cc3)C2)c1O (stereo not drawn)	n
Cc1ccc(N=Cc2cc(Cl)cc([N+](=O)[O-])c2O)c(O)c1	35.0%
Cc1ccc(NC(=O)Cn2c(-c3ccc4c(c3)OCO4)cn(-c3ccccc3)c2=O)cc1	31.0%
Cc1[nH]c2ccc(Cl)cc2c(=O)c1CN1CCOCC1	n
COc1cc(/C=C2/SC(=Nc3ccccc3)NC2=O)ccc1OCC#N	32%
COc1ccccc1OC1CN(C2CCN(C(C)=O)CC2)C1	n
O=C(NC[C@H]1O[C@@H](CO)[C@@H](O)[C@H]1N1CCCC1)c1ccco1	n
O=C1CC(c2ccccc2)=Nc2ccccc2N1	n

Screening results deposited in PubChem BioAssay by Paczesny and Yang Labs, IUPUI and University of Michigan.
